From PubChem BioAssay
MmCpn inh = blocks the Methanococcus maripaludis chaperonin Mm-Cpn; purified Mm-Cpn ATPase, ADP Transcreener TR-FRET; Potency, µM (titrated, usually from 76.9 µM), for the others: at the highest dose activity, negative = inhibition, hits mostly inhibitors; hit rate 0.031% among 330,000; also: % is scaled to controls: 0 for no effect and ±100 for the full control effect; nearly all actives have a fitted effect of over 80% in size
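25 nM Mm-CPN + cpd, 10 min 37°C; + 10 uM ATP, 30 min 37°C; buffer 30 mM Tris pH 7.4, 100 mM KCl, 5 mM MgCl2, 1 mM DTT; Transcreener ADP HTRF detection 30 min RT.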
ClpP mod = qHTS Assay for Activators of ClpP; ATP-dependent Clp protease proteolytic subunit (Bacillus subtilis (strain 168)), P80244; purified B. subtilis ClpP, FRET peptide cleavage, 20 min; Potency, µM (titrated, usually from 57.5 µM), inactives show top-dose activity change, negative = active; hit rate 1.9% among 340,000; AID 651965, 2013; active = well fitted falling curve with a large enough effect; inconclusive = small, poorly fitted or top-dose-only effect; inactive = no such curve, though single readings can be large or run the other way; also: the source files actives as falling curves though it sought activators and does not explain the sign; nearly all actives have a fitted effect of over 65% in size
Target sequence (P80244 whole entry, looked up): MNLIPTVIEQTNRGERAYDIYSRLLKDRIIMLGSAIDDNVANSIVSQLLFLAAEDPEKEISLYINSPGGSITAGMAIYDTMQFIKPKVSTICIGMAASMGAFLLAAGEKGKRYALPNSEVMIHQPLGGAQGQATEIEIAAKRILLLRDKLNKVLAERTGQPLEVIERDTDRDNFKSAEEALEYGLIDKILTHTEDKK
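FRET quenching reversal measured ClpP activation: 10 microg/mL B. subtilis ClpP at pH 8 with the FRET-FV decapeptide, read at 430 nm after 320 nm excitation. The 20-min minus 0-min signal was scaled between DMSO/no-enzyme wells and ADEP (5.8 microM final).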
Eya2 inh = Eya2 (human) phosphatase inhibition; recombinant Eya2, OMFP fluorescence dephosphorylation (OMFP is methylfluorescein phosphate); Potency, µM (highest dose often 76.9 µM), for the others: at the highest dose activity, negative = inhibition, actives largely listed as inhibitors; hit rate 0.006% among 330,000; O00167; also: % is scaled to controls: 0 for no effect and ±100 for the full control effect
Target sequence (O00167 whole entry, looked up): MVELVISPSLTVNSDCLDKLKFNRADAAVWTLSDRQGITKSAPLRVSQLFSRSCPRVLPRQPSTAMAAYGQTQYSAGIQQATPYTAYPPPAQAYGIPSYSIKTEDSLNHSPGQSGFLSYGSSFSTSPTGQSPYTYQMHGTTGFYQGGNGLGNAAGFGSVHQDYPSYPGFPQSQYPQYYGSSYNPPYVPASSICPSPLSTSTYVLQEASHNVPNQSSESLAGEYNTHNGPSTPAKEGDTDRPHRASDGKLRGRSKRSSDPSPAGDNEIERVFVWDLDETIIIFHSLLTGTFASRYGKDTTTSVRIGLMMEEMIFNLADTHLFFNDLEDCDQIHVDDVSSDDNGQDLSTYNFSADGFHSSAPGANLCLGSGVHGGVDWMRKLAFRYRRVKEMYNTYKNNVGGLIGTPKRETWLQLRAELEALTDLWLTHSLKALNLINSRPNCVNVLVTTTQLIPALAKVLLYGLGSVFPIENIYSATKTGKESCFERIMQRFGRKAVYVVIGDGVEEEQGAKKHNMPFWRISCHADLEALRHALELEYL
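Eya2 protein (added as 0.2 uM solution) was preincubated with compound for 10 min at ambient temperature in 50 mM HEPES pH 7.5, 50 mM NaCl, 5 uM MgCl2, 0.05% BSA, 1 mM DTT. OMFP (added at 50 uM) then reacted 10 min; fluorescence read at 485/525 nm.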
a7 integrin act = activators of alpha7 integrin expression for muscular dystrophy; alpha7betagal myoblasts, beta-gal FDG fluorescence, 48 h; Potency, µM (highest dose often 38.3 µM), for the others: top-dose activation, actives largely listed as activators; hit rate 0.064% among 350,000; AID 624291;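 also: 100% = response of the positive control SU9516; nearly all actives have a fitted effect of over 60% in size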
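alpha7betagal+/- myoblasts (passage 13, 250/well) treated 48 h at 37C with compounds at 1:260 dilution of DMSO stock. Lysed, then beta-galactosidase activity read as FDG fluorescence (ex 480/em 540) after 30 min, with pre-read for autofluorescence.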
USP2a block = inhibitors of human ubiquitin-specific protease USP2a | O75604 | USP2 core, Ub-CHOP2 coupled fluorogenic reporter, 485/531 | Potency, µM (top dose mostly 38.3 µM), for the others: at the highest dose activity change, negative = inhibition, actives largely listed as inhibitors | AID 463254 | hit rate 0.01% among 330,000;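 also: plate controls were DMSO wells for no effect and full inhibition by NEM control for full effect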
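Deubiquitinase activity read as fluorescence (485/531 nm) after Ub-CHOP2 cleavage activates the enterokinase reporter on its substrate; USP2 core 10nM, Ub-CHOP2 and substrate 25nM each, 30min compound preincubation then 60min RT; data normalized to NEM, curves fitted.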
p53 reactivator = re-activators of mutant p53; H1299 p53-A138V BP100-luciferase reporter, luminescence, 24 h; Potency, µM (highest dose often 92.2 µM), for inactives: top-dose activity change, positive = activation, most hits filed as activators; hit rate 0.063% among 320,000; AID 504706; also: % of control where 0% means no effect; nearly all actives have a fitted effect of over 45% in size
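H1299 (p53-null), stable ts p53-A138V + BP100-Luc; 1000 cells/well, Opti-MEM/10% FBS; cpd 4 pt, 1:5; 24 h, 37 deg C, 5% CO2; detection reagent 10 min RT; luminescence.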
ClpP inh valid = validation of B. subtilis ClpP protease hits (inhibitors); shares compounds with ClpP mod; Potency, µM (top dose mostly 57.5 µM), without a hit: at the highest dose activity change, negative = inhibition, most hits filed as inhibitors; purified B. subtilis ClpP, FRET-FV substrate cleavage, 20 min; AID 743245; hit rate 40% among 470; also: % is scaled to controls: 0 for no effect and ±100 for the full control effect; nearly all actives have a fitted effect of over 70% in size
An asterisk follows results filed as active; ? = inconclusive; · = no result shown; [ ] = dose if it differs, or a comment. The entries come from a sample that favours hits as a whole. Unless noted, calls follow the shape of the dose curve; as a rule, active = well fitted curve in the direction sought with a large enough effect; inconclusive = small, poorly fitted or top-dose-only effect, or another doubt; inactive = no such curve, though single readings can be large; an effect the other way counts as inactive or inconclusive. Potency is read from the fitted curve at half-maximal effect.

SMILES | MmCpn inh | ClpP mod | Eya2 inh | a7 integrin act | USP2a block | p53 reactivator | ClpP inh valid
Cc1cccc(NC(=O)c2ccccc2C(=O)Nc2cccc(C)c2)c1 | · | 168% | · | -1% | · | · | -2%
Cc1cccc(CC(=O)Nc2ccc(C(=O)N3CCCCC3)cc2)c1 | 1% | 3.2µM* | 7% | -2% | 0% | 0% | 0%
CCc1cc2c(N3CCN(C(=O)c4ccco4)CC3)ncnc2s1 | 1% | 2.8µM* | -7% | -15% | -2% | -6% | -1%
CCc1ccccc1NC(=O)C1CCCN(c2nnc(-n3c(C)ccc3C)s2)C1 (centres undefined) | · | -7% | · | · | · | · | ·
Cc1ccc(-c2nnc(-c3ccccc3S(=O)(=O)Cc3ccc(Cl)cc3)o2)cc1 | -2% | 65% | -1% | 0% | 3% | 0% | 14µM*
C[N+]1(CC(=O)c2c3ccccc3cc3ccccc23)CCOCC1 | · | -2% | · | · | · | · | ·
C(=Nc1ccc(/C=C/c2ccnc3ccccc23)cc1)c1ccco1 | · | -1% | · | · | · | · | ·
O=C(COc1ccccc1F)Nc1c(C(=O)Nc2cccc(F)c2)oc2ccccc12 | · | 79% | · | · | · | · | ?
Nc1c(C(=O)Nc2cccc(Cl)c2Cl)sc2nc(-c3cccnc3)ccc12 | -3% | 4µM* | 2% | 12% | 1% | 12% | 0%
COc1ccc(NC(=O)Cn2c(=O)c3cccn3c3ccccc32)cc1 | · | 51% | · | · | · | · | -18%
COc1cc(OC)c(NC(=O)Cn2c(=O)nc(-c3ccccc3)c3ccccc32)cc1Cl | · | 0% | · | · | · | · | ·
Brc1cccc(-c2nnn3c2nc(NCc2ccc4c(c2)OCO4)c2ccccc23)c1 | · | 23% | · | · | · | · | ?
Cc1ccc(C)c(OCC(=O)Nc2c(C)n(C)n(-c3ccccc3)c2=O)c1 | -3% | -2% | 5% | 23% | 3% | 1% | ·
COC(=O)CN1CCN(C(=O)c2ccc(F)cc2)c2ccccc2C1 | 0% | 176% | -5% | 21% | -1% | -2% | 1%
COc1ccc(-c2ccc(N(C)C)cc2)cc1[C@H]1[C@H]2C=CC[C@@H](C)[C@@H]2C(=O)N1Cc1ccccc1 | -1% | 2.2µM* | -2% | -6% | 10% | 13% | 34µM*
COc1cccc(CCc2ccccc2OCC(CN(C)C)OC(=O)CCC(=O)O)c1 (centres undefined) | · | 1% | · | · | · | · | ·
CCS(=O)(=O)N1CCN(c2ccc([N+](=O)[O-])c(NC(C)c3ccccc3)c2)CC1 (centres undefined) | 3% | 1% | -7% | 9% | 2% | -1% | ·
O=C(Nc1nnc(-c2ccncc2)s1)C1CCCO1 (centres undefined) | 0% | 6.3µM* | 7% | -26% | 1% | ? | 12µM*
CCN(c1ccccc1)S(=O)(=O)c1ccc(OC)c(NC(=O)c2cc(F)c(F)c(F)c2F)c1 | 0% | 41% | -17% | -16% | 7% | 1% | ?
CN(C)c1ccc(/C=C/c2nc3ccccc3s2)cc1Cl | · | 0% | · | · | · | · | ·
COc1cc(OC)c(OC)cc1/C=C/c1ccc2ccccc2[n+]1C | · | 1% | · | · | · | · | ·
COc1ccc(-c2coc3cc(OC(C)=O)c(OC)cc3c2=O)cc1 | -1% | 34% | 4% | 13% | -1% | ? | -6%
COc1ccc(-c2cc3nc(-c4ccc(Br)cc4)cc(C(F)(F)F)n3n2)cc1 | · | 0% | · | · | · | · | ·
Fc1ccc2nc(Nc3nc4c(F)cccc4s3)sc2c1 | -2% | 8.9µM* | 1% | -25% | 3% | ? | 4.9µM*
CC1(C)Cc2c(C#N)c(N3CCN(C(=O)c4ccco4)CC3)nc(-c3ccco3)c2CS1 | -25% | ? | -1% | 14% | ? | -8% | ·
SMILES | MmCpn inh | ClpP mod | Eya2 inh | a7 integrin act | USP2a block | p53 reactivator | ClpP inh valid
c1ccc(-c2ccc(-c3csnn3)cc2)cc1 | -4% | 88% | -7% | 9% | 2% | 16% | -1%
CCn1c(SCC(=O)NCc2ccco2)nnc1-c1cccc(N(C)C)c1 | · | -4% | · | · | · | · | ·
Cc1ccc2nc(SCc3nc(-c4ccc(Cl)cc4)no3)[nH]c2c1 | · | 2% | · | · | · | · | ·
COc1ccc(-c2cc3nc(-c4ccccc4)cc(N4CCC5(CC4)OCCO5)n3n2)cc1 | -13% | 7.1µM* | -3%[15.4 µM] | -21% | -4% | -7% | 4.9µM*
CCOC(=O)c1c(NC(=O)c2ccc(S(=O)(=O)N3CCC(C)CC3)cc2)sc2c1CCN(C)C2 | · | 79% | · | · | · | · | ?
Oc1ccc2ccccc2c1SSc1c(O)ccc2ccccc12 | · | · | 14% | · | · | · | ·
CCCCN(CCCC)S(=O)(=O)c1ccc2oc(C(=O)NCc3ccccc3)c(C)c2c1 | · | -1% | · | · | · | · | ·
COc1ccc(S(=O)(=O)N2CCCC2C(=O)Nc2nc3c(s2)CCCC3)cc1 (centres undefined) | -4% | 6.3µM* | 4% | -10% | 4% | 1% | 0%
Cc1nc2ccccn2c1C(=O)Nc1ccc2c(c1)OCCO2 | -1% | ? | -5% | 0% | 4% | ? | -2%
Cc1ccc2[nH]c(=O)c(CN(Cc3ccc4c(c3)OCO4)Cc3nnnn3C3CCCC3)cc2c1 | · | 81% | · | -20% | · | · | -19%
CC(Nc1ccc(-c2nc(-c3ccccn3)no2)cc1[N+](=O)[O-])c1ccccc1 (centres undefined) | · | 2% | · | · | · | · | ·
O=C(NCCCN1CCCC1=O)C1CCN(S(=O)(=O)N2CCOCC2)CC1 | -2% | 10µM* | 4% | 25% | 0% | 5% | 0%
Nc1nc2nc(-c3ccc(OCc4ccccc4)cc3)cc(C(F)(F)F)n2n1 | 3% | 7.1µM* | 24% | 1% | 3% | 2% | 17µM*
Fc1ccc2nc(Nc3nc4cc5c(cc4s3)OCCO5)sc2c1 | ? | 6.3µM* | 7% | 16% | 0% | ? | 3.9µM*
Cc1nc2ccc([N+](=O)[O-])cc2c(=O)n1Cc1ccccc1Br | -5% | 41% | 5% | -5% | -2% | -1% | -1%
Cc1ccnc(NC(=O)c2ccc(OCc3c(C)noc3C)cc2)c1 | 0% | 106% | -4% | 23% | -2% | 11% | 0%
